Screening data deposited in PubChem BioAssay by Broad Institute.
Many of the other results were omitted from the sample, so hits are more common in it than they were.
BL2 CD40 inh: CD40 pathway inhibition in BL2 cells; BL2 NF-kB luciferase reporter, CD40L-induced, 4 h; inhibition, % at 10 µM; actives 0.94% (n = 83,000);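 active = mean inhibition of at least 50% with a set share of replicates also reaching that level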;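 note: 0% = neutral control wells and 100% = IKK inhibitor VII at 50 µM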
Active calls of the source: *; [ ] = another dose, or the depositor's remark.

SMILES	BL2 CD40 inh
N#C[C@H]1[C@H](c2ccccc2-c2ccc(F)cc2)[C@@H](CO)N1C(=O)NC1CCCCC1	30[25 µM]
C[C@@H]1CN([C@@H](C)CO)C(=O)Cc2cc(NS(=O)(=O)c3ccccc3)ccc2O[C@H]1CN(C)Cc1ccc(Cl)c(Cl)c1	68*
O=C(Nc1cccc(C(F)(F)F)c1)OCc1ccncc1	3
CC(=NNC(=S)N1CCN(c2ccccn2)CC1)c1ccccn1	2
C[C@@H]1CN([C@H](C)CO)C(=O)c2c(c3ccccc3n2C)-c2ccccc2CO[C@H]1CN(C)C(=O)Nc1cccc(C(F)(F)F)c1	38[25 µM]
Cc1cc(C)cc(N2C(=O)CC(Sc3nnnn3-c3ccccc3)C2=O)c1 (stereo not drawn)	99*
C[C@@H]1CN(C)C(=O)Cc2cc(N)ccc2O[C@H]1CN(C)C	6
CCN(CC(=O)Nc1c(F)cccc1F)C(=O)/C=C/c1ccc2ccccc2n1	-9
CN(C)C(=O)c1cccc(-c2ccc([C@@H]3[C@@H](C#N)N(C(=O)C4CC4)[C@@H]3CO)cc2)c1	1
CC(=O)Nc1ccc2c(c1)C(=O)N(C)C[C@@H](C)[C@@H](CN(C)C(=O)NC(C)C)O2	-3
CN1c2ccc(C#Cc3ccccc3F)cc2[C@H]2[C@H](CCN2C(=O)c2cnccn2)[C@H]1CO	3[25 µM]
O=C(C[C@@H]1C[C@H]2c3cc(NC(=O)Nc4ccccc4F)ccc3O[C@H]2[C@@H](CO)O1)NCc1ccc2c(c1)OCO2	-12[25 µM]
C[C@@H]1CN([C@H](C)CO)C(=O)c2ccccc2-c2ccccc2CO[C@@H]1CN(C)Cc1ccc(Oc2ccccc2)cc1	41[25 µM]
COc1cc2c(cc1OC)CN(C(=O)c1ccc(-c3ccccc3)cc1)CC2	18
Cc1noc(C)c1S(=O)(=O)N(C)C[C@H]1OCc2ccccc2-c2c(n(C)c3ccccc23)C(=O)N([C@@H](C)CO)C[C@@H]1C	32[25 µM]
COc1ccc(S(=O)(=O)Nc2ccc3c(c2)C(=O)N([C@@H](C)CO)C[C@@H](C)[C@@H](CN(C)Cc2ccc(C(F)(F)F)cc2)OCCCC[C@H](C)O3)cc1	73*[25 µM]
COc1ccccc1N(CC(=O)N(CC(C)C)CC(C)C)S(=O)(=O)c1cccs1	14
O=S(=O)(CCSc1ccccn1)c1nc2ccccc2s1	59*
C[C@H]1CN([C@@H](C)CO)C(=O)CCCn2cc(nn2)CO[C@H]1CN(C)C(=O)Nc1ccnc(N2CCOCC2)c1	7[25 µM]
COc1ccc2c3c(n(C)c2c1)[C@@H](CO)N(Cc1ccc(Cl)cc1)CC31CCN(CC2CC2)CC1	5[25 µM]
O=C(NCCc1ccccc1)c1noc2c1CCc1ccccc1-2	-38
Cc1cc(C(N)=O)c2ccccc2n1	5
O=C(COC(=O)c1ccccc1[N+](=O)[O-])Nc1cccnc1Cl	-35
CCc1cnc(N2[C@@H](C#N)[C@@H](c3ccc(C#CCC4CCCC4)cc3)[C@@H]2CO)s1	16[25 µM]
CC(=O)N(C)C[C@H]1Oc2ncccc2C(=O)N(C)C[C@H]1C	4
SMILES	BL2 CD40 inh
CCSc1nc2c([nH]1)c(=O)n(C)c(=S)n2C	0
N#C[C@H]1[C@H](c2ccccc2-c2ccc(F)cc2)[C@H](CO)N1C(=O)NC1CCCCC1	13[25 µM]
O=C(Nc1ccccc1Cl)N1C[C@@H]2[C@H](c3ccccc31)[C@H](CO)N2C(=O)c1cccnc1	-9[25 µM]
C[C@@H]1CN([C@H](C)CO)C(=O)CCCn2nncc2CO[C@@H]1CN(C)C(=O)Nc1ccc(C(C)(C)C)cc1	-13
O=C(NC1=NCCS1)c1ccc(N2CCCC2=O)cc1	-32
CC(=O)[C@@]1(O)CC[C@H]2[C@@H]3C[C@H](C)C4=CC(=O)C=C[C@]4(C)[C@@]3(F)[C@@H](O)C[C@@]21C	23
O=C(C[C@@H]1CC[C@@H](NC(=O)NC2CCCCC2)[C@@H](CO)O1)NCc1ccc(F)cc1	-6
COc1cc(OC)c(C(=O)OCC(=O)Nc2c(C)n(C)n(-c3ccccc3)c2=O)cc1OC	10
CCN(CC(=O)Nc1cc(Cl)ccc1C)C(=O)CSCc1c(C)noc1C	1
O=C(C1CCCC1)N1CC(=O)N2[C@H](C1)[C@@H](c1ccc(C#CCc3ccccc3)cc1)[C@@H]2CO	51*
O=C(C1CCCC1)N1CC(=O)N2[C@H](CO)[C@H](c3ccc(C#CCc4ccccc4)cc3)[C@H]2C1	66*
CCCNc1ccc2ncc(Br)n2n1	36
CN1CCN(C(=O)C[C@@H]2CC[C@H]3[C@@H](COC[C@H](O)CN3C(=O)Nc3ccc4c(c3)OCO4)O2)CC1	-19[25 µM]
CCc1nnc(NC(=O)C2Cc3ccccc3CN2S(=O)(=O)CC)s1 (stereo not drawn)	-20
CC(C)[C@@H]1COCc2cn(nn2)CCC[C@@H](C)C(=O)N1	-19[25 µM]
CC(=O)N(C)C[C@H]1Oc2ccc(NS(C)(=O)=O)cc2CC(=O)N(C)C[C@@H]1C	-1
C[C@@H]1CN([C@H](C)CO)C(=O)c2c(c3ccccc3n2C)-c2ccccc2CO[C@H]1CN(C)C(=O)c1cc(Cl)cc(Cl)c1	51*[25 µM]
C[C@H](CO)N1C[C@H](C)[C@@H](CN(C)Cc2ccc(-c3ccccc3)cc2)OCc2ccccc2-c2c(n(C)c3ccccc23)C1=O	0
COc1ccc(S(=O)(=O)Nc2ccc3c(c2)C(=O)N([C@H](C)CO)C[C@@H](C)[C@@H](CN(C)Cc2ccc(C(F)(F)F)cc2)OCCCC[C@H](C)O3)cc1	58*[25 µM]
CCc1cc2c(COC(=O)c3cc(S(=O)(=O)N4CCOCC4)ccc3F)cc(=O)oc2cc1O	51*
O=C(NC1CCCCC1)[C@@H]1[C@@H](CO)[C@@H]2Cn3c(cccc3=O)[C@H]1N2CC1CCCC1	-6
O=C(OCC(=O)N1CCN(c2ccccc2)CC1)c1cccs1	-44
N#C[C@H]1[C@H](c2ccccc2-c2ccccc2)[C@@H](CO)N1C(=O)NC1CCCC1	28[25 µM]
C[C@@H]1CN([C@@H](C)CO)C(=O)c2ccccc2-c2ccccc2CO[C@@H]1CN(C)Cc1ccc(Oc2ccccc2)cc1	62*[25 µM]
COc1ccc(/C=N\n2nnc3ccccc32)cc1	58*
SMILES	BL2 CD40 inh
COc1cccc(C#Cc2ccc([C@@H]3[C@@H](C#N)N(C(=O)c4ccccn4)[C@H]3CO)cc2)c1	-23[25 µM]
C[C@@H]1CN([C@H](C)CO)C(=O)c2cc(NC(=O)NC3CCCCC3)ccc2O[C@@H](C)CCCCO[C@@H]1CN(C)Cc1ccc(Cl)c(Cl)c1	0
O=C(c1cccc(F)c1)N1C[C@H]2[C@@H](c3ccccc31)[C@@H](CO)N2C(=O)c1ccccn1	-1[25 µM]
CC(C)NC(=O)Nc1cccc2c1O[C@H](CN(C)C(=O)OC(C)(C)C)[C@@H](C)CN(C)C2=O	-35
CC(=O)Nc1ccc2c(c1)C(=O)N(C)C[C@H](C)[C@@H](CN(C)C(=O)NC(C)C)O2	-18
O=C(C[C@H]1C[C@@H]2c3cc(NC(=O)Nc4ccc(C(F)(F)F)cc4)ccc3O[C@@H]2[C@H](CO)O1)NCc1cc(F)ccc1F	13[25 µM]
Cc1ccc(S(=O)(=O)CCC(=O)NCCC2=CCCCC2)cc1	48*
COc1ccccc1-c1cn(CC[C@H]2CC[C@H](NC(=O)C3CCCC3)[C@@H](CO)O2)nn1	-8
C[C@H]1CN(C)C(=O)c2cccc(NS(C)(=O)=O)c2O[C@@H]1CN(C)C	6
Cc1cc(Sc2nnc(/N=C/N(C)C)s2)c2ccccc2n1	84*
CN1C(=O)c2cc(NC(=O)c3ccc(F)cc3)ccc2OC[C@@H]2O[C@@H](CC(=O)NCC3CCCCC3)CC[C@H]21	-1
Cn1c(SCc2nc3ccccc3n2CCO)nc2ccccc21	9
CN1CCN(C(=O)C[C@@H]2CC[C@H]3[C@H](COc4ccc(NC(=O)C5CCOCC5)cc4C(=O)N3C)O2)CC1	-14[25 µM]
CN1C(=O)c2cc(NC(=O)c3ccc(C(F)(F)F)cc3)ccc2OC[C@H]2O[C@H](CC(=O)NCc3ccc4c(c3)OCO4)CC[C@@H]21	11[25 µM]
CN1CCN(C(=O)C[C@@H]2CC[C@H]3[C@@H](COC[C@H](O)CN3CC3CCCC3)O2)CC1	-1
C[C@@H]1CN([C@H](C)CO)C(=O)c2c(c3ccccc3n2C)-c2ccccc2CO[C@H]1CN(C)C(=O)Nc1cccc(Cl)c1Cl	54*[25 µM]
COc1ccc(Cl)cc1N(C(C)C(=O)O)S(C)(=O)=O (stereo not drawn)	-1
CCCN(C)C[C@@H]1OCCCC[C@H](C)Oc2ccc(NC(=O)CCCN(C)C)cc2C(=O)N([C@@H](C)CO)C[C@@H]1C	-2[25 µM]
Cc1cc(S(=O)(=O)c2ccc(Cl)cc2)nc(S(=O)(=O)c2ccc(Cl)cc2)c1C#N	112*
C[C@H]1CN(C)C(=O)Cc2ccccc2O[C@@H]1CN(C)S(C)(=O)=O	4
CO[C@@H](C(=O)N(C)C[C@@H]1OCc2ccccc2-c2c(n(C)c3ccccc23)C(=O)N([C@@H](C)CO)C[C@H]1C)c1ccccc1	15[25 µM]
COc1ccc(C(=O)/C=C/C(=O)N(CC(=O)NC2CCCCC2)Cc2ccccc2OC)c(O)c1	2
CCC(=O)N1[C@H](CO)[C@@H](c2ccc(C3=CCCC3)cc2)[C@@H]1CN(C)C(C)=O	7
Cc1nc(N2CCN(C(=O)c3ccco3)CC2)c(C#N)c2c1CCCC2	-7
